Data taken from paper PMC9911399, “Two distinct binding modes provide the RNA-binding protein RbFox with extraordinary sequence specificity”.
Where a chain is given by its changes, count along the chain named. In all, about 16,000 sequences were measured (“ka relative to ugcaugu”: median about 0.096, highest 2% from about 0.35 on). The list comes from a sample in which the highest values are over-represented; it also holds similar and randomly drawn sequences.

T1: RBFOX1 RRM RbFoxmut (Fox-RRM*) (Homo sapiens, UniProt Q9NWB1 109-208, R118D;E147R;N151S;E152T)
T1 sequence: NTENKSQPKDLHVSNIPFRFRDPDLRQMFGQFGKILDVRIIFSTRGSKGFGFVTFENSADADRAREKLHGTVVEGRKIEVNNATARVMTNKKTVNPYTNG

B1: GUAUUUG (DNA:RNA)
RNA: GGGAGACCGGAAUUCAGAUUGUCCGUAUUUGUUAAAUCCCGUCGUAGCCACCA
DNA 1: CAATCTGAATTCCGGTCTCCC
DNA 2: TGGTGGCTACGACGGGATT
B2: CCUUCAG (DNA:RNA)
RNA: B1 RNA with G25C, U26C, A27U, U29C, U30A
DNA 1: CAATCTGAATTCCGGTCTCCC
DNA 2: TGGTGGCTACGACGGGATT
B3: UGUCGGU (DNA:RNA)
RNA: GGGAGACCGGAAUUCAGAUUGUCCUGUCGGUUUAAAUCCCGUCGUAGCCACCA
DNA 1: CAATCTGAATTCCGGTCTCCC
DNA 2: TGGTGGCTACGACGGGATT
B4: ACGAACU (DNA:RNA)
RNA: B3 RNA with U25A, G26C, U27G, C28A, G29A, G30C
DNA 1: CAATCTGAATTCCGGTCTCCC
DNA 2: TGGTGGCTACGACGGGATT
B5: UUGCCAC (DNA:RNA)
RNA: B3 RNA with G26U, U27G, G29C, G30A, U31C
DNA 1: CAATCTGAATTCCGGTCTCCC
DNA 2: TGGTGGCTACGACGGGATT
B6: GUGUGCC (DNA:RNA)
RNA: B1 RNA with A27G, U29G, U30C, G31C
DNA 1: CAATCTGAATTCCGGTCTCCC
DNA 2: TGGTGGCTACGACGGGATT
B7: ACUUGCC (DNA:RNA)
RNA: B3 RNA with U25A, G26C, C28U, G30C, U31C
DNA 1: CAATCTGAATTCCGGTCTCCC
DNA 2: TGGTGGCTACGACGGGATT
B8: UGGCUUG (DNA:RNA)
RNA: B1 RNA with G25U, U26G, A27G, U28C
DNA 1: CAATCTGAATTCCGGTCTCCC
DNA 2: TGGTGGCTACGACGGGATT
B9: UCCUGGC (DNA:RNA)
RNA: B3 RNA with G26C, U27C, C28U, U31C
DNA 1: CAATCTGAATTCCGGTCTCCC
DNA 2: TGGTGGCTACGACGGGATT
B10: UUGUGCC (DNA:RNA)
RNA: B1 RNA with G25U, A27G, U29G, U30C, G31C
DNA 1: CAATCTGAATTCCGGTCTCCC
DNA 2: TGGTGGCTACGACGGGATT
B11: CCGUGCC (DNA:RNA)
RNA: B1 RNA with G25C, U26C, A27G, U29G, U30C, G31C
DNA 1: CAATCTGAATTCCGGTCTCCC
DNA 2: TGGTGGCTACGACGGGATT
B12: AGUGCCU (DNA:RNA)
RNA: B3 RNA with U25A, C28G, G29C, G30C
DNA 1: CAATCTGAATTCCGGTCTCCC
DNA 2: TGGTGGCTACGACGGGATT
B13: UGCUGGC (DNA:RNA)
RNA: B3 RNA with U27C, C28U, U31C
DNA 1: CAATCTGAATTCCGGTCTCCC
DNA 2: TGGTGGCTACGACGGGATT
B14: CAGUGCC (DNA:RNA)
RNA: B1 RNA with G25C, U26A, A27G, U29G, U30C, G31C
DNA 1: CAATCTGAATTCCGGTCTCCC
DNA 2: TGGTGGCTACGACGGGATT
B15: CAGUGCG (DNA:RNA)
RNA: B1 RNA with G25C, U26A, A27G, U29G, U30C
DNA 1: CAATCTGAATTCCGGTCTCCC
DNA 2: TGGTGGCTACGACGGGATT
B16: ACUUGCG (DNA:RNA)
RNA: B1 RNA with G25A, U26C, A27U, U29G, U30C
DNA 1: CAATCTGAATTCCGGTCTCCC
DNA 2: TGGTGGCTACGACGGGATT
B17: CCUUAUC (DNA:RNA)
RNA: B1 RNA with G25C, U26C, A27U, U29A, G31C
DNA 1: CAATCTGAATTCCGGTCTCCC
DNA 2: TGGTGGCTACGACGGGATT
B18: AAAUGUC (DNA:RNA)
RNA: B1 RNA with G25A, U26A, U29G, G31C
DNA 1: CAATCTGAATTCCGGTCTCCC
DNA 2: TGGTGGCTACGACGGGATT
B19: CUAUAGG (DNA:RNA)
RNA: B1 RNA with G25C, U29A, U30G
DNA 1: CAATCTGAATTCCGGTCTCCC
DNA 2: TGGTGGCTACGACGGGATT
B20: CUGCGUG (DNA:RNA)
RNA: B1 RNA with G25C, A27G, U28C, U29G
DNA 1: CAATCTGAATTCCGGTCTCCC
DNA 2: TGGTGGCTACGACGGGATT

Each binder was assayed against T1, RBFOX1 RRM RbFoxmut (Fox-RRM*) (assay: EMSA; HiTS-Eq, 1 nM pool, 10 min; buffer printed only for the single-RNA assays: 10 mM Tris pH 7.5, 150 mM NaCl, 3.4 mM EDTA, 0.001% NP-40, 30 C). Conditions: tags: His6 N-terminal (pET28a); label: 5' 32P.
Procedure, shortened: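 A pool of RNA with 7 randomized nucleotides, 5′-radiolabelled and with DNA-annealed flanks, was equilibrated at 1 nM for 10 min in 50 µL with purified RbFox RRM, wild type or mutant, across increasing protein concentrations. Free RNA was separated by 8% native PAGE, excised, reverse-transcribed, barcoded by PCR and sequenced. Relative association constants were obtained from read-count changes of each RNA species versus the control reaction and normalised to the cognate motif.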

Row | Binder | binding signal
1 | B1 | 0.17 KA relative to UGCAUGU
2 | B2 | 0.114 KA relative to UGCAUGU
3 | B3 | 0.112 KA relative to UGCAUGU
4 | B4 | 0.0682 KA relative to UGCAUGU
5 | B5 | 0.0642 KA relative to UGCAUGU
6 | B6 | 0.22 KA relative to UGCAUGU
7 | B7 | 0.372 KA relative to UGCAUGU
8 | B8 | 0.92 KA relative to UGCAUGU
9 | B9 | 0.128 KA relative to UGCAUGU
10 | B10 | 0.46 KA relative to UGCAUGU
11 | B11 | 0.264 KA relative to UGCAUGU
12 | B12 | 0.0968 KA relative to UGCAUGU
13 | B13 | 0.119 KA relative to UGCAUGU
14 | B14 | 0.402 KA relative to UGCAUGU
15 | B15 | 0.148 KA relative to UGCAUGU
16 | B16 | 0.156 KA relative to UGCAUGU
17 | B17 | 0.0522 KA relative to UGCAUGU
18 | B18 | 0.145 KA relative to UGCAUGU
19 | B19 | 0.0751 KA relative to UGCAUGU
20 | B20 | 0.232 KA relative to UGCAUGU
